According to PubChem BioAssay (NCI):
About 79,000 compounds went through this panel and 15% of them were active in at least one assay; those are over-represented in the sample as a whole. Unmarked numbers belong to inactive results. Active and inactive are the calls of the source. No stated cut-off is given here; in the data, active means growth inhibition above about 70%; inactive means the rest.

Key:
[1] = NCI Yeast Anticancer Drug Screen. Data for the rad50 strain (AID 155);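 further: 0% = growth of vehicle-only cultures of the same strain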; conditions: S. cerevisiae rad50 strain growth inhibition, hits give high values
Method in brief: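 Cells are treated with compound, grown, and their growth is then scored against vehicle-only cultures of the same repair-deficient yeast strain.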

[2] = NCI Yeast Anticancer Drug Screen. Data for the mec2-1 strain (AID 157); conditions: S. cerevisiae mec2-1 strain, hits give high values
Method in brief: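 Using mec2-1 yeast: add compound, measure growth, express inhibition versus vehicle-treated cultures.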

[3] = NCI Yeast Anticancer Drug Screen. Data for the sgs1 mgt1 strain (AID 161);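 further: 0% = growth of cultures given vehicle only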; conditions: S. cerevisiae sgs1 mgt1 strain, hits give high values
Method in brief: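 Growth of a repair-deficient yeast mutant was monitored after compound treatment and expressed as inhibition relative to vehicle-treated cultures.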

[4] = NCI Yeast Anticancer Drug Screen. Data for the cln2 rad14 strain (AID 165);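 further: 0% = growth equal to vehicle treated cultures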; conditions: S. cerevisiae cln2 rad14 strain, hits give high values
Method in brief: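 Yeast strain cln2 rad14, bearing defects in cell cycle control and DNA repair, serves as the test system; values reflect growth inhibition compared with vehicle.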

[5] = NCI Yeast Anticancer Drug Screen. Data for the bub3 strain (AID 167); conditions: S. cerevisiae bub3 mutant strain, hits give high values
Method in brief: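 Part of a panel of yeast mutants defective in DNA damage repair or cell cycle regulation. Each strain is grown with compound, and inhibition is calculated relative to solvent-treated cultures.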

[6] = NCI Yeast Anticancer Drug Screen. Data for the mlh1 rad18 strain (AID 175); conditions: S. cerevisiae mlh1 rad18 strain growth inhibition, hits give high values
Method in brief: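 Steps: expose repair-defective yeast to compound; measure growth; express inhibition against vehicle-treated controls.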

[7] = at 5.0 µM (retest, dose inferred, filed as 0.5)
[8] = at 50.0 µM (retest, dose inferred, filed as 5.0)

Row | SMILES | growth inhibition [1, 7] | growth inhibition [1, 8] | growth inhibition ([1]; at 50.0 µM) | growth inhibition [2, 7] | growth inhibition [2, 8] | growth inhibition ([2]; at 50.0 µM) | growth inhibition [3, 7] | growth inhibition [3, 8] | growth inhibition ([3]; at 50.0 µM) | growth inhibition [4, 7] | growth inhibition [4, 8] | growth inhibition ([4]; at 50.0 µM) | growth inhibition [5, 7] | growth inhibition [5, 8] | growth inhibition ([5]; at 50.0 µM) | growth inhibition [6, 7] | growth inhibition [6, 8] | growth inhibition ([6]; at 50.0 µM)
1 | CNC1C(O)CC(OC2C/C=C(\C)C/C(C)=C/C=C/CCC(C)CNC(=O)/C=C/C=C/C2C)OC1C (stereo not given) | -6% | 99% (active) | 14.4% | 19% | 100% (active) | 63.1% | 31% | 100% (active) | 98.3% (active) | -14% | 99% (active) | 99.2% (active) | 20% | 100% (active) | 99.5% (active) | 18% | 100% (active) | 99.1% (active)
2 | CN(C)[PH+](N(C)C)N(C)C.CN(C)[PH+](N(C)C)N(C)C.[C-]#[O+].[C-]#[O+].[C-]#[O+].[C-]#[O+].[C-]#[O+].[C-]#[O+].[Co].[Co].[Hg] | 3% | 16% | 98.2% (active) | 3% | 16% | 99.7% (active) | 1% | 9% | 99.6% (active) | -3% | 2% | 99.2% (active) | 2% | 13% | 99.5% (active) | 5% | 20% | 98.8% (active)
3 | ClC(CN1CCCCC1)C(Cl)c1ccccc1 (stereo not given) | 6% | 28% | 46.6% | 2% | 21% | 4.8% | 5% | 53% | 62% | 7% | 37% | 53% | 6% | 58% | 51.9% | 16% | 57% | 35.1%
4 | O=[N+]([O-])/C=C\c1ccc2c(c1)OCO2 | 99% (active) | 100% (active) | 99.3% (active) | 100% (active) | 100% (active) | 99.5% (active) | 99% (active) | 99% (active) | 99.5% (active) | 100% (active) | 99% (active) | 98.8% (active) | 100% (active) | 94% (active) | 99% (active) | 100% (active) | 100% (active) | 99.5% (active)
5 | COC(=O)C1ON(c2ccccc2)C2c3ccccc3-c3ccccc3C12 (stereo not given) | 31% | 63% | 58.2% | 27% | 62% | 18.9% | 45% | 76% (active) | 61.3% | 14% | 67% | 50% | 33% | 86% (active) | 67.2% | 42% | 68% | 75% (active)
6 | N#CC1CC[CH-]CC1.[Cl-].[Cl-].[Cl-].[Cl-].[Cl-].[Sb+5].c1ccncc1 | -1% | 98% (active) | 99.1% (active) | 3% | 100% (active) | 96.3% (active) | 5% | 99% (active) | 99.3% (active) | 11% | 99% (active) | 99.3% (active) | -1% | 99% (active) | 90.5% (active) | 3% | 99% (active) | 98.5% (active)
7 | Cc1cc([N+](=O)[O-])c2ccccc2[n+]1[O-] | 99% (active) | 99% (active) | 99.1% (active) | 100% (active) | 100% (active) | 99.5% (active) | 99% (active) | 99% (active) | 48.6% | 100% (active) | 100% (active) | 58.4% | 99% (active) | 99% (active) | 99.2% (active) | 100% (active) | 100% (active) | 49.8%
8 | CC(=O)Nc1c2sscc-2n(C)c1=O | 98% (active) | 99% (active) | 93.2% (active) | 99% (active) | 100% (active) | 94.9% (active) | 99% (active) | 99% (active) | 94.6% (active) | 98% (active) | 99% (active) | 93.2% (active) | 97% (active) | 99% (active) | 94% (active) | 99% (active) | 99% (active) | 92.7% (active)
9 | Nc1nc(N)c(-c2ccc(Cl)c(Cl)c2)c(COc2ccc(CNC(=O)Nc3cccc(S(=O)(=O)F)c3)cc2Cl)n1 | 2% | 11% | 26.8% | -5% | 10% | 58.9% | -4% | 6% | 74.8% (active) | -6% | 11% | -4.6% | 0% | 20% | 13.2% | 2% | 42% | 66.4%
10 | NC(=O)c1ccc(C(=O)Nc2ccc([As](=O)(O)O)cc2)cc1 | 30% | 21% | -3.85% | 6% | 3% | -26.7% | 22% | 3% | -43.2% | 2% | -14% | 49.4% | -7% | 1% | -13.1% | 11% | 9% | -15.9%
11 | COc1ccc([Se][Se]c2ccc(OC)cc2OC)c(OC)c1 | 18% | 18% | 88.3% (active) | 23% | 23% | 89.8% (active) | 18% | 18% | 88.5% (active) | 9% | 9% | 90% (active) | -4% | -4% | 89.7% (active) | 12% | 12% | 88.4% (active)
12 | Cc1[cH-]c(=O)n(-c2ccccc2)n1.[Au+].[Au].c1ccc([PH+](c2ccccc2)c2ccccc2)cc1.c1ccc([PH+](c2ccccc2)c2ccccc2)cc1 | 27% | 65% | 88.8% (active) | 32% | 96% (active) | 90.3% (active) | 33% | 93% (active) | 91.5% (active) | 18% | 65% | 88.7% (active) | 19% | 87% (active) | 89.4% (active) | 35% | 79% (active) | 83% (active)
13 | COc1c(Br)cc(/C=C/[N+](=O)[O-])cc1Br | 98% (active) | 98% (active) | 92.4% (active) | 99% (active) | 99% (active) | 91.6% (active) | 98% (active) | 99% (active) | 89.8% (active) | 96% (active) | 97% (active) | 90.5% (active) | 99% (active) | 97% (active) | 88.2% (active) | 98% (active) | 98% (active) | 82.8% (active)
14 | [Cl][Sn]([Cl])([c]1ccccc1)[c]1ccccc1.c1ccc2nc(-c3ccc4ccccc4n3)ccc2c1 | 16% | 97% (active) | 84% (active) | 16% | 98% (active) | 96% (active) | 32% | 97% (active) | 75.3% (active) | 6% | 96% (active) | 45.1% | 5% | 96% (active) | 59.6% | 23% | 96% (active) | 93.2% (active)
15 | CC(=O)OCC12CC(O)C(C)=CC1OC1C(O)C(OC(C)=O)C2(C)C12CO2 (stereo not given) | 8% | 33% | 91.8% (active) | 12% | 36% | 91% (active) | 13% | 36% | 90.3% (active) | 16% | 39% | 77.3% (active) | 8% | 21% | 91.8% (active) | 8% | 37% | 92.1% (active)
16 | CC1CC[N-]C(C)C1.CN(C)C=O.[Cl][Pt][Cl] (stereo not given) | 33% | 100% (active) | 80.7% (active) | 42% | 100% (active) | 92.2% (active) | 66% | 100% (active) | 89.8% (active) | 61% | 100% (active) | 49% | 73% (active) | 100% (active) | 89.4% (active) | 25% | 99% (active) | 89.8% (active)
17 | CN(CCCl)c1ccc(/C=C/C2=[N+](C)c3ccccc3C2(C)C)cc1 | -6% | 98% (active) | 99.5% (active) | -3% | 98% (active) | 99.5% (active) | -6% | 98% (active) | 99.7% (active) | -2% | 98% (active) | 98.4% (active) | -3% | 99% (active) | 99.2% (active) | 9% | 98% (active) | 98.7% (active)
18 | Cc1cc(N(CCCl)CCCl)ccc1CN1CCCN(Cc2ccc(N(CCCl)CCCl)cc2C)C1c1ccc(N(CCCl)CCCl)cc1 | 11% | 97% (active) | 66.2% | 1% | 99% (active) | 21.6% | 3% | 98% (active) | 86.8% (active) | -3% | 98% (active) | 21.4% | 5% | 88% (active) | 30.8% | 33% | 97% (active) | 97.2% (active)
19 | CCC[CH2][Sn]1([CH2]CCC)[O]CC(COc2c(Cl)cc(Cl)cc2Cl)[O]1 (stereo not given) | 94% (active) | 94% (active) | 91.2% (active) | 92% (active) | 92% (active) | 91.3% (active) | 97% (active) | 97% (active) | 90.2% (active) | 89% (active) | 89% (active) | 90% (active) | 89% (active) | 89% (active) | 92.5% (active) | 91% (active) | 91% (active) | 89.8% (active)
20 | COC1OC(OC)[CH]([Hg][Cl])C1OC (stereo not given) | 99% (active) | 99% (active) | 99.5% (active) | 99% (active) | 100% (active) | 99.7% (active) | 99% (active) | 99% (active) | 99.4% (active) | 99% (active) | 99% (active) | 98.5% (active) | 100% (active) | 99% (active) | 99.2% (active) | 99% (active) | 99% (active) | 99.4% (active)
